From PubChem BioAssay (NCI)
The panel holds about 83,000 compounds, 20% with a hit somewhere; the sample as a whole holds those more often.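 Activity criterion: percent growth below 10, measured after cells in 96-well plates were exposed to a single compound concentration for 48 hours.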 Calls of active or inactive are those of the source.

What was measured:
Test in all cases: NCI-60 one-dose screen, 48 h (100 = growth as untreated, 0 = no growth, -100 = all killed)
Settings in all cases: 10 µM unless noted
[1] = tested on: NCI-H23 lung
[2] = tested on: NCI-H226 lung
[3] = tested on: NCI-H322M lung
[4] = tested on: HOP-62 NSCLC
[5] = tested on: NCI-H460 lung
[6] = tested on: HOP-92 NSCLC
[7] = tested on: NCI-H522 lung
[8] = tested on: A549/ATCC NSCLC
[9] = tested on: 786-0 renal
[10] = tested on: COLO 205 colon
[11] = tested on: DU-145 prostate
[12] = tested on: K-562 leukemia
[13] = tested on: MALME-3M melanoma
[14] = tested on: MDA-MB-231 breast
[15] = tested on: RXF 393 renal
[16] = tested on: SF-268 CNS
[17] = tested on: SF-295 CNS
[18] = tested on: SF-539 CNS
[19] = tested on: UACC-257 melanoma
[20] = tested on: M14 melanoma

Measured: growth

CCOC(=O)c1c(N)c(C#N)cn1Cc1ccc(Cl)cc1Cl
inactive: [1] 84.4% | [2] 85.1% | [3] 87.4% | [4] 68.7% | [5] 81.2% | [6] 73.1% | [7] 67.2% | [8] 76.2% | [9] 76.4% | [10] 106% | [11] 93.5% | [12] 24.8% | [13] 85.6% | [14] 43.9% | [15] 63.1% | [16] 80.5% | [17] 80.2% | [18] 73.3% | [19] 92.7% | [20] 72.4%

COC(=O)[C@@H](Cc1c[nH]c2ccccc12)NC(=O)CCCCOc1cc(O)c2c(=O)cc(-c3ccccc3)oc2c1
inactive: [1] 35.2% | [2] 88.8% | [3] 95.8% | [4] 96.2% | [5] 94.4% | [6] 60.6% | [7] 86.7% | [8] 86.7% | [9] 97% | [10] 90.4% | [11] 93.3% | [12] 83.6% | [13] 94.3% | [14] 81.7% | [15] 76.8% | [16] 84.2% | [17] 91.2% | [18] 90.3% | [19] 97.1% | [20] 97.2%

N#Cc1c(-c2cccs2)cc(-c2cnccn2)nc1SCC(=O)N/N=C/c1ccncc1
inactive: [1] 102% | [2] 104% | [3] 116% | [4] 106% | [5] 108% | [6] 98.4% | [7] 96.1% | [8] 107% | [9] 104% | [10] 118% | [11] 112% | [12] 96.1% | [13] 120% | [14] 102% | [15] 105% | [16] 106% | [17] 99.4% | [18] 97.6% | [19] 107% | [20] 110%

Cn1cc(-c2nn3cc(-c4ccncc4)nc3s2)c2cc(F)ccc21
inactive: [1] 82% | [2] 83.5% | [3] 87.9% | [4] 79.6% | [5] 65.8% | [6] 49.2% | [7] 86.9% | [8] 94.9% | [9] 89.6% | [10] 55% | [11] 90.8% | [12] 19.7% | [13] 65.5% | [14] 63.3% | [15] 88% | [16] 94.8% | [17] 96.7% | [18] 87% | [19] 111% | [20] 93.4%

CC1=C(C)C(=O)C(Nc2ccc3c(c2)OCCO3)=C(Br)C1=O
active: [12] 4.46%
inactive: [1] 85.2% | [2] 85.6% | [3] 102% | [4] 97.6% | [5] 102% | [6] 68.2% | [7] 96.9% | [8] 107% | [9] 105% | [10] 126% | [11] 107% | [13] 122% | [14] 88.3% | [15] 100% | [16] 97.8% | [17] 94.7% | [18] 105% | [19] 102% | [20] 106%

C/C(=N\NC(=O)Nc1ccccc1)c1nnn(-c2ccc([N+](=O)[O-])cc2)c1C
inactive: [1] 94.7% | [2] 100% | [3] 99.1% | [4] 111% | [5] 108% | [6] 120% | [7] 99.9% | [8] 107% | [9] 102% | [10] 112% | [11] 105% | [12] 113% | [13] 108% | [14] 106% | [15] 78.2% | [16] 103% | [17] 108% | [18] 99.9% | [19] 108% | [20] 105%

Cc1ccc2c(n1)C(=O)C(Cl)=C(Nc1ccc(C)c(C)c1)C2=O
active: [11] 6.17% | [12] 4.14%
inactive: [1] 11.7% | [2] 36% | [3] 60.9% | [4] 60.2% | [5] 46.4% | [6] 105% | [7] 58.9% | [8] 24.5% | [9] 104% | [10] 105% | [13] 85.4% | [14] 49.3% | [15] 85.7% | [16] 79.1% | [17] 44.7% | [18] 59.9% | [19] 16% | [20] 42.5%
